HSF1 inh – HSF1 inhibition. NIH3T3-HGL HSE-luciferase, MG132-induced, luminescence 8 h; hits give low values. activity change, negative = inhibition, % at 7.5 µM (by protocol). hit rate 0.77% among 300,000;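 active means more than half of replicate wells show activity change below -50%, luminescence cut by over half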;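 further: luciferase reports HSF-1 transcriptional activity via heat shock element; 0% = median of DMSO wells and -100% = zero luminescence signal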
FXN GAA850 act – frataxin GAA850 promoter activation; HEK293 lucGAA850 FXN promoter luciferase reporter, 24 h; percent of 10 µM SAHA response; activation, % at 6 µM; hit rate 0.56% among 360,000;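 active means activation above the average of all compounds screened plus 3 SD, cutoff fixed separately per campaign, cut at about 7.5% in these data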;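 further: 0% = DMSO wells and 100% = 10 µM SAHA wells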
PG9 Ab binder – small molecules binding HIV-1 gp120 antibody PG9; hit rate 0.43% among 360,000; inhibition, % at 6.7 µM; TR-FRET gp120-PG9 antibody binding; AID 624416; in the data active means inhibition above about 8.5%
SMARCA2 activ – SMARCA2 function activation, primary screen; MG213 cells, MMTV-luciferase reporter, dexamethasone, overnight; activation, % at 9.1 µM; hit rate 1% among 370,000; AID 652017; in the data active means activation above about 7.8%;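 further: 0% = vehicle wells and 100% = reference activator wells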
HSP90 inh – blocks HSP90-mediated luciferase refolding in reticulocyte lysate. Rabbit reticulocyte lysate, luciferase refolding luminescence, 3 h. inhibition, % at 5.6 µM. hit rate 0.91% among 290,000. AID 1789;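 active means inhibition above the screen-wide mean plus 3 SD, computed separately per campaign, cut at about 16% in these data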;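 further: 0% = DMSO wells and 100% = 60 µM geldanamycin wells; inhibitors lower the luminescence because luciferase stays unfolded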
AI-2 QS mod – modulates the Vibrio harveyi AI-2 quorum sensing system. hit rate 0.4% among 300,000. activity change, % at 7.5 µM. Vibrio harveyi JMH597 AI-2 luminescence/OD600 ratio, 9 h; hits give low values; strain lacks LuxN and CqsS sensors; 0 = neutral-control median. AID 2094; in the data active means activity change below about -75%, passing the limit was not always enough;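 further: luminescence divided by OD600 gain over 9 h not by final OD600 alone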
HSP90 confirm – confirmation of HSP90 inhibitors; shares compounds with HSP90 inh; rabbit reticulocyte lysate, luciferase refolding luminescence, 3 h; inhibition, % at 5.9 µM; hit rate 64% among 2,300; AID 1846; in the data active means inhibition above about 18%;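 further: 0% = vehicle wells and 100% = reference inhibitor wells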
luciferase ctr – firefly luciferase inhibition, HSP90 counter-screen. shares compounds with HSP90 inh. AID 1847. inhibition, % at 5.9 µM. purified native firefly luciferase, luminescence. hit rate 48% among 2,300;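 active means inhibition above the mean inhibition of all tested sample wells plus 3 SD, cut at about 10% in these data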;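 further: 0% = DMSO with luciferase and 100% = wells lacking luciferase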
Target sequence (P08659 whole entry, looked up): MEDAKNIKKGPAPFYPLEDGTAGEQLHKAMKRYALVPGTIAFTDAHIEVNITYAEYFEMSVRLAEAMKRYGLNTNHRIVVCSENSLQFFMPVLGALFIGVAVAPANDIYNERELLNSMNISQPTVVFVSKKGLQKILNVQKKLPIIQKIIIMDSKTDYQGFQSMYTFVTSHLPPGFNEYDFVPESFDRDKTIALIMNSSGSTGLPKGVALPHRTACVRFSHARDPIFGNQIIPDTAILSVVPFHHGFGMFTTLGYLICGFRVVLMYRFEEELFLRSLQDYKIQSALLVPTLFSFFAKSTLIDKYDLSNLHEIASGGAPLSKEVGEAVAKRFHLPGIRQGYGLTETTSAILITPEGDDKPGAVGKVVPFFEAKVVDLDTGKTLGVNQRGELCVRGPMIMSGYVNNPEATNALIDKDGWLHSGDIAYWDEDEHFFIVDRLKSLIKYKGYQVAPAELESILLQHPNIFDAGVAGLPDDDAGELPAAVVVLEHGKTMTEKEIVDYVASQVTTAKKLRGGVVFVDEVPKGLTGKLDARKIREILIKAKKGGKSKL
* hit, by the source's call. The list is not random: actives were taken first. Their share in the collection is about 3.4%.

Screening Cc1ccc(F)cc1C(=O)N1CCCC(c2nc(-c3cccs3)no2)C1 (stereo not drawn) returned SMARCA2 activ -5.
For Cc1ccc(-c2nnc(Nc3ccccc3)o2)cc1 the results were HSF1 inh -7, FXN GAA850 act -6, PG9 Ab binder 0, SMARCA2 activ 2, HSP90 inh 36*, AI-2 QS mod 9, HSP90 confirm 81* and luciferase ctr 71*.
Screening CC(C(=O)O)c1ccc(N2Cc3ccccc3C2=O)cc1 (stereo not drawn) returned HSF1 inh 8, FXN GAA850 act -5, PG9 Ab binder 0, SMARCA2 activ -4, HSP90 inh 27*, AI-2 QS mod 8, HSP90 confirm 36* and luciferase ctr 32*.
For C/C(=N\Nc1ccc(C(=O)O)cc1)c1ccc(Cl)s1 the results were HSF1 inh 1, FXN GAA850 act 4, PG9 Ab binder -5, SMARCA2 activ 4, HSP90 inh 22*, AI-2 QS mod 7, HSP90 confirm 29* and luciferase ctr 22*.
c1ccc(Nc2nnc(-c3ccc4c(c3)OCO4)o2)cc1 was read as PG9 Ab binder 0 and SMARCA2 activ 4.
`Oc1c(C=Nc2cccc3cccnc23)sc2ccccc12` gave HSF1 inh 1, PG9 Ab binder -6, SMARCA2 activ -7, HSP90 inh 37*, AI-2 QS mod 4, HSP90 confirm 23* and luciferase ctr 50*.
`Cc1cccc(N(O)C(=O)Nc2cccc(Cl)c2)c1` gave HSF1 inh 2, FXN GAA850 act 3, PG9 Ab binder -3, SMARCA2 activ 3, HSP90 inh 26*, AI-2 QS mod -27, HSP90 confirm 62* and luciferase ctr -17.
For COc1ccc(CCNC(=O)c2ccc3c(c2)N(Cc2ccc(C)cc2)CCS3)cc1OC the results were HSF1 inh 35, FXN GAA850 act -2, HSP90 inh 2 and AI-2 QS mod 14.
Screening CCCCNc1ccc2c(c1)OC[C@H](CC(C)C)NS2(=O)=O returned PG9 Ab binder 1 and SMARCA2 activ -3.
Cc1cc(O)ccc1Nc1nc(-c2sc(N)nc2C)cs1 was read as FXN GAA850 act -2, PG9 Ab binder -1, SMARCA2 activ -5, HSP90 inh 34*, AI-2 QS mod 17, HSP90 confirm -4 and luciferase ctr -9.
Screening Cc1csc(N/N=C/c2ccccn2)n1 returned HSF1 inh -10, FXN GAA850 act 0, PG9 Ab binder -1, SMARCA2 activ -1, HSP90 inh 48*, AI-2 QS mod 4, HSP90 confirm 53* and luciferase ctr 38*.
For Cc1nn(CC(=O)c2ccccc2Cl)c(C)c1[N+](=O)[O-] the results were HSF1 inh -32, FXN GAA850 act 4, PG9 Ab binder 0, SMARCA2 activ 1, HSP90 inh 22*, AI-2 QS mod 17, HSP90 confirm 33* and luciferase ctr 28*.
`CSc1ccccc1C(=O)Nc1ccc2c(c1)OCCO2` gave HSF1 inh 3, FXN GAA850 act -1, PG9 Ab binder 2, SMARCA2 activ 2, HSP90 inh -1 and AI-2 QS mod 25.
For COc1ccccc1-c1ccc(SCC(=O)NCCc2ccccc2)nn1 the results were HSF1 inh 3, FXN GAA850 act -1, PG9 Ab binder 0, SMARCA2 activ -1, HSP90 inh 0 and AI-2 QS mod 6.
Screening CCCCOc1ccc(-c2ncc(C(=O)O)c(C)n2)cc1 returned HSF1 inh -15, FXN GAA850 act 2, PG9 Ab binder -1, SMARCA2 activ 6, HSP90 inh 38*, AI-2 QS mod 40, HSP90 confirm 63* and luciferase ctr 18*.
For Cc1cc2nc3ccc(=[N+](C)C)cc-3sc2cc1N the results were HSF1 inh 44, FXN GAA850 act -2, HSP90 inh 82*, AI-2 QS mod -33, HSP90 confirm 89* and luciferase ctr 38*.
Screening CN(C)c1cccc(/C=C2\CC3(OC(=O)c4ccco4)CCCN2C3)c1 (stereo not drawn) returned SMARCA2 activ -3.
Screening COc1ccc(-c2onc3ccc(C(=O)/C=C/N(C)C)cc23)cc1 returned HSF1 inh -25, FXN GAA850 act 7, PG9 Ab binder -5, SMARCA2 activ 2, HSP90 inh 31*, AI-2 QS mod 15, HSP90 confirm 2 and luciferase ctr 1.
Screening O=C(N/N=C/c1ccc(-c2ccccc2[N+](=O)[O-])o1)c1cccnc1 returned HSF1 inh 3, FXN GAA850 act 1, PG9 Ab binder -4, SMARCA2 activ -2, HSP90 inh 32*, AI-2 QS mod 15, HSP90 confirm 6 and luciferase ctr -8.
For Cc1ccc2nc(-c3ccccn3)[nH]c2c1 the results were HSF1 inh 1, FXN GAA850 act 1, PG9 Ab binder -2, SMARCA2 activ 3, HSP90 inh 46*, AI-2 QS mod 7, HSP90 confirm 61* and luciferase ctr 51*.
CCOc1ccccc1N(CC)C(=O)c1cc2c(s1)-c1ccccc1S(=O)(=O)C2 was read as FXN GAA850 act -2, PG9 Ab binder 0 and SMARCA2 activ -4.
For CC(=O)c1ccccc1OCCOc1ccccc1C(C)=O the results were HSF1 inh -3, FXN GAA850 act 1, PG9 Ab binder -1, SMARCA2 activ -2, HSP90 inh -2 and AI-2 QS mod 0.
`Cc1ccc(NC(=O)N2CCC(N(C)CCC(C)C)CC2)cc1F` gave SMARCA2 activ -1.
`CC(C)(C)C(=O)Nc1ccc(NC(=O)c2ccco2)nc1` gave HSF1 inh -91*, FXN GAA850 act -13, PG9 Ab binder -1, SMARCA2 activ -9, HSP90 inh 91*, AI-2 QS mod 13, HSP90 confirm 89* and luciferase ctr 84*.
Screening CCc1nnc(N/N=C/c2ccccc2F)n1N returned HSF1 inh 50, FXN GAA850 act 2, PG9 Ab binder 0, SMARCA2 activ -10, HSP90 inh 80*, AI-2 QS mod 32, HSP90 confirm -7 and luciferase ctr -11.

Compound activity: PubChem, several laboratories
